In the supplement of paper PMC13380429:
A number with no mark means an inactive call.

Each compound was assayed on Vero E6 infected with SARS-CoV-2 (assay: SARS-CoV-2 infection rate relative to infected DMSO; higher = more infection, active = 60 or less). Conditions: 24 h.
Compound Cc1ccnc2c1CCCC2C(N)=S (stereo unspecified) [isotiquimide] (10 µM) has an SARS-CoV-2 infection rate of 113%.
In the case of CCc1cc2c(s1)-n1c(C)nnc1CN=C2c1ccccc1Cl [etizolam] (10 µM), the SARS-CoV-2 infection rate is reported as 103%.
In the case of Cc1ccnc(NC(=O)C(C)c2cccc(C(=O)c3ccccc3)c2)c1 (stereo unspecified) [piketoprofen] (10 µM), the SARS-CoV-2 infection rate is reported as 107%.
Work on CCOC(=O)Nc1ccc2c(c1)N(C(=O)CN(CC)CC)c1ccccc1CC2 (10 µM) yielded an SARS-CoV-2 infection rate of 101%.
For C=CC(=O)c1ccc2ccccc2c1 [JAK3-inhibitor-V] (10 µM), the SARS-CoV-2 infection rate was 102%.
In the case of COc1ccc(S(=O)(=O)N(C(C)=O)c2ccccc2/C=C/c2cc[n+]([O-])cc2)cc1 (10 µM), the SARS-CoV-2 infection rate is reported as 93.5%.
Compound CCOC(=O)CSCCC1NC(C(=O)O)CS1 (stereo unspecified) [letosteine] (10 µM) has an SARS-CoV-2 infection rate of 117%.
For CCN1CCC(n2cc(CNc3cc(Cl)c4ncc(C#N)c(Nc5ccc(F)c(Cl)c5)c4c3)nn2)CC1 [cot-inhibitor-2] (10 µM), the SARS-CoV-2 infection rate was 40.5% (active).
For CCCCCCCC/C=C\CCCCCCCC(N)=O [oleamide] (10 µM), the SARS-CoV-2 infection rate was 94.5%.
With COc1ccc2cccc(CCNC(C)=O)c2c1 [agomelatine] (10 µM) the SARS-CoV-2 infection rate was 114%.
With CC1(C)CCC(C)(C)c2cc(C3(c4ccc(C(=O)O)cc4)OCCO3)ccc21 (10 µM) the SARS-CoV-2 infection rate was 110%.
Compound CC(=O)Nc1ccc(C(=O)Nc2ccccc2N)cc1 [tacedinaline] (0.833333 µM) has an SARS-CoV-2 infection rate of 110%.
O=C(O)c1ccc(NC(=O)[C@H](Cc2ccc(O)cc2)NC(=O)c2ccccc2)cc1 [bentiromide] (10 µM) showed an SARS-CoV-2 infection rate of 106%.
CN(C)CCN(C)CCc1ccc(Cl)c(Cl)c1 (10 µM) showed an SARS-CoV-2 infection rate of 82.5%.
Cn1c(COc2ccc(CC3SC(=O)NC3=O)cc2)nc2ccccc2c1=O (stereo unspecified) [balaglitazone] (10 µM) gave an SARS-CoV-2 infection rate of 111%.
CCn1c(O)nnc1-c1ccc(Cl)cc1 [5-(4chlorophenyl)-4-ethyl-2,4-dihydro-3H-1,2,4-triazol-3-one] (0.833333 µM) showed an SARS-CoV-2 infection rate of 110%.
For O=c1c(-c2ccccc2)c1-c1ccccc1 [diphencyprone] (10 µM), the SARS-CoV-2 infection rate was 100%.
In the case of COc1ccc(CNC(=O)c2cc(-c3cncc(C)c3)ncc2-c2nccs2)nc1OC (10 µM), the SARS-CoV-2 infection rate is reported as 100%.
For Cc1ccccc1NC(=N)Nc1ccccc1C [ditolylguanidine] (10 µM), the SARS-CoV-2 infection rate was 117%.
Compound CC(=O)NC[C@H]1CN(c2ccc(-c3ccc(CNCc4cnn[nH]4)cc3)c(F)c2)C(=O)O1 [radezolid] (10 µM) has an SARS-CoV-2 infection rate of 110%.
For C#Cc1cccc(Nc2ncnc3cc4c(cc23)OCCOCCOCCO4)c1 [icotinib] (0.833333 µM), the SARS-CoV-2 infection rate was 117%.
